Data from the supplement of paper PMC10338343.
± gives the standard deviation. The full ranking holds about 8,200 sequences; the median of “pre-steady-state target cleavage rate” is about 0.024, and the highest 2% start at about 1.3. Many of the other results were omitted from the sample, so the highest values are more common in it than they were.

System: MIWI (PIWIL1) piRISC loaded with L1MC piRNA (30 nt)
Assay: pre-steady-state target cleavage rate (min^-1); MIWI and MILI are mouse PIWI proteins and EfPiwi is from a freshwater sponge; tags in brackets are library labels; higher = faster piRNA-guided slicing of the target
Details: guide: L1MC piRNA 5'p-UAACUAAAUACUAUGCAAGCUGUAGGUCCU
Method: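 Cleave-'n-Seq: a library of target RNAs (target site embedded in constant flanks, ACAGCATTCCGCGTTAGTGATATCCG... 5' flank; DNA-blocked outside the site) at 0.1 nM was incubated with 1 nM active mouse MILI or MIWI piRISC (synthetic 5'-monophosphorylated piRNA guide) with or without 500 nM mouse GTSF1 at 33 °C for 1 min to 16 h. Uncleaved targets were sequenced and normalised to non-target controls, and the pooled three trials were fitted to a burst-and-steady-state model to give the pre-steady-state cleavage rate (min^-1; k3 is constrained to at most 1e-4). Sequence is the target site only; target names encode pairing extent (gX:gY) and contiguous / 1-mismatch / 2-mismatch / bulge geometry. Fits with R² ≤ 0 are excluded.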

[1] = auxiliary factor: 500 nM mouse GTSF1
[2] = auxiliary factor: none (no GTSF1)

Row | Sequence | pre-steady-state target cleavage rate [1] | pre-steady-state target cleavage rate [2]
1 | UCCUGGAUGUCCUUUCAUAGUAUUUAGUUA | 0.0134 ± 0.004 | –
2 | AGGACCUACAGCUUGCAUAGUAGUUUAGUUA | 0.47 ± 0.036 | 0.0209 ± 0.006
3 | UGGACCUACUGCUUGCAUAGUAAUUAGUUA | 0.866 ± 0.04 | 0.033 ± 0.0084
4 | AGGACCUUCAGCUUCCAUAGUAUUUAGUUA | 0.101 ± 0.023 | 0.00546 ± 0.0024
5 | UCCUCCUACAGCUUGCGAUAGUAUUUAGUUA | 0.0601 ± 0.018 | –
6 | UCGACGAACAGCUUGCAUAGUAUUUAGUAA | 0.962 ± 0.062 | 0.0577 ± 0.013
7 | UGGACUUACAGCUUGCAUAGUAUUUAGUUA | 1.45 ± 0.063 | 0.081 ± 0.013
8 | UCCUGGUACACCUAGCAUAGUAUUUAGUUA | 0.278 ± 0.063 | 0.00414 ± 0.0028
9 | UCCUCCUACAGCUGUGCAUAGUAUUUAGUUA | 1.18 ± 0.064 | 0.0204 ± 0.0047
10 | AGGUGGUACAGCUUGCAUAGUAUUUAGUAA | 0.645 ± 0.065 | 0.04 ± 0.0068
11 | UCCUGCUACAGCUUGCAAAGUAUUUAGAAA | 0.319 ± 0.043 | 0.00338 ± 0.0032
12 | UCCUGCUACAGCUUGCAUAGUAUUUAGUA | 0.422 ± 0.071 | 0.00464 ± 0.0019
13 | UGGAACCUACAGCUUGCAUAGUAUUUAGUUA | 1.41 ± 0.1 | 0.0747 ± 0.016
14 | UCCUGCUACAGCUUGCAUUGUAUUAAGUUA | 0.502 ± 0.038 | 0.00942 ± 0.0021
15 | AGGACCCUACAGCUUGCAUAGUAUUUAGUUA | 1.24 ± 0.083 | 0.0716 ± 0.012
16 | UCCACCUACAGCUUGCUUAGUAUAUAGUUA | 0.357 ± 0.027 | 0.0111 ± 0.0025
17 | UCGACCAACAGCUUGCAUAGUAUUUAGUUA | 1.62 ± 0.054 | 0.0825 ± 0.014
18 | UGGACCUACACGUUGCAUAGUAUUUACAAA | 0.103 ± 0.013 | –
19 | UCCUGGUACAGCUUACAUAGUAUUUAGUUA | 0.749 ± 0.056 | 0.0246 ± 0.0048
20 | UCCACCUACAGCUUGCAUAAUAUUUAGUUA | 0.552 ± 0.049 | 0.0203 ± 0.0032
21 | UGGACCUACGAGCUUGCAUAGUAUUUAGUUA | 0.657 ± 0.11 | 0.0557 ± 0.013
22 | UGGACCUACAGUUGCAUAGUAUUUAGUUA | 1.06 ± 0.094 | 0.00944 ± 0.0032
23 | UCCACCUACAGCUUGCAAAGUAUAUAGUUA | 0.468 ± 0.045 | 0.0135 ± 0.0031
24 | UCCUCCACAGCUUGCAUAGUAUUUAGUUA | 0.736 ± 0.027 | 0.0534 ± 0.011
25 | ACCUCCUACAGCUUGCAUAGUAUUUAGUUA | 1.35 ± 0.052 | 0.0784 ± 0.012
26 | UGGACCUACAGGUUGGAUAGUAUUUAGUUA | 1.33 ± 0.091 | 0.0484 ± 0.0079
27 | UGGUCCUACAGCUUGCAAAGUAUUUAGUUA | 1.13 ± 0.04 | 0.0413 ± 0.0067

Row | Sequence | pre-steady-state target cleavage rate [1] | pre-steady-state target cleavage rate [2]
28 | AGGUCGUACAGCUUGCAUAGUAUUUAGUUA | 1.44 ± 0.065 | 0.0817 ± 0.012
29 | AGGACCUACCAGCUUGCAUAGUAUUUAGUUA | 1.17 ± 0.069 | 0.0704 ± 0.014
30 | UCGUCGUACAGCUUGCAUAGUAUUUAGUUA | 1.31 ± 0.067 | 0.0685 ± 0.012
31 | AGGACCUACUGCUUCCAUAGUAUUUAGUUA | 0.069 ± 0.011 | 0.00657 ± 0.0012
32 | UCCUCCUUCAGCUUGCUUAGUAUUUAGUUA | 1.31 ± 0.054 | 0.0243 ± 0.0053
33 | UCCUCCUACAGCUUGCAUAGUAUUUUAGUUA | 1.04 ± 0.044 | 0.0227 ± 0.0055
34 | UGGACCUACAGAUUGCAUAGUAUUUAGUUA | 1.12 ± 0.11 | 0.042 ± 0.0077
35 | UCGUCCUACAGCUUGCAUAGUAAUUAGUUA | 0.874 ± 0.027 | 0.0282 ± 0.006
36 | UCGACCUACAGCUUGCAUAGUAUUUAGUUG [g2:g28:cont:t1G] | 0.569 ± 0.04 | 0.0703 ± 0.013
37 | UCGACCUACAUCUUGCAUAGUAUUUAGUUA | 1.61 ± 0.043 | 0.077 ± 0.014
38 | AGGACCUACAGCUUCGCAUAGUAUUUAGUUA | 1.27 ± 0.071 | 0.0296 ± 0.0087
39 | UCCUGGAUGUCCUUGCAUAGUAUUUAGCUUA | 0.0471 ± 0.0091 | 0.00476 ± 0.0022
40 | UCCUGGAUGAGCUUGCAUAGUAUAUACAAA | 0.00918 ± 0.0054 | –
41 | UCCACCUACAGCUUGCAAUCUAUUUAGUUA | 0.194 ± 0.018 | –
42 | UCCUCCUACAGCUUGCAUACUAUUAAGUUA | 0.147 ± 0.022 | 0.00892 ± 0.0014
43 | UCCUGGAUGUCGAACGUAAGUAUUUAUUA | < 0.0001 | < 0.0001
44 | AGGACCUACAGGAAGCAUAGUAUUUAGUUA | 0.977 ± 0.08 | 0.0104 ± 0.0029
45 | UCGACCUACAGCUUGCAAAGUAUUUAGUUA | 1.47 ± 0.056 | 0.0377 ± 0.0085
46 | UGGUCCUUCAGCUUGCAUAGUAUUUAGUUA | 1.22 ± 0.059 | 0.0643 ± 0.011
47 | ACGACCUACAGCUUGCAUAGUAUUUAGUAA | 1.11 ± 0.042 | 0.0771 ± 0.016
48 | UCGACCAACAGCUUGCUUAGUAUUUAGUUA | 1.47 ± 0.05 | 0.0416 ± 0.0081
49 | AGGACCUACAGCUAGCAUAGUAUUUAGAAA | 0.571 ± 0.066 | 0.00411 ± 0.0025
50 | UGGACCUACAGCUUACAUAGUAUUUAGUUA | 1.53 ± 0.079 | 0.0508 ± 0.0082
51 | UCCUGCUACAGCUUGCUUAGUAUUUUCAAA | 0.11 ± 0.028 | –
52 | UGCACCUACAGCUUGCAUAGUAUUUUGUUA | 0.852 ± 0.083 | 0.0692 ± 0.015
53 | UCCUCCUACAGCUUGCAUAGUAUUUAGUUA [g2:g26:cont:t1A] | 1.32 ± 0.052 | 0.0816 ± 0.015
54 | UCCACCUACAGUUUGCAUAGUAUUUAGUUA | 0.892 ± 0.072 | 0.0474 ± 0.0076

Row | Sequence | pre-steady-state target cleavage rate [1] | pre-steady-state target cleavage rate [2]
55 | UGGACGAUCAGCUUGCAUAGUAUUUAGUUA | 1.47 ± 0.071 | 0.0852 ± 0.016
56 | AGGACCUACAGCUUGCAUAGUAUUUAGUUC [g2:g30:cont:t1C] | 0.664 ± 0.055 | 0.0568 ± 0.01
57 | AGGACCUACAGCUUGCAUUGUAUUUAGUUA | 0.926 ± 0.04 | 0.0656 ± 0.015
58 | AGGACGUAGAGCUUGCAUAGUAUUUAGUUA | 1.17 ± 0.072 | 0.047 ± 0.0083
59 | UCCUCGAACAGCUUGCAUAGUAUUUAGUAA | 0.982 ± 0.042 | 0.0424 ± 0.008
60 | UCCUGGAACAGCUUGCAUGUAUUUAGUUA | 0.103 ± 0.015 | 0.00591 ± 0.0032
61 | UCCACCUACAGCUUGCUUAGUAUUUAGAAA | 0.226 ± 0.037 | –
62 | UGGACCUACAGCUUGCAGUAGUAUUUAGUUA | 0.00477 ± 0.0038 | –
63 | UCCUGCUACGCUUGCAUAGUAUUUAGUUA | 1.12 ± 0.08 | 0.0532 ± 0.011
64 | UCGACCUAUCAGCUUGCAUAGUAUUUAGUUA | 1.61 ± 0.06 | 0.0851 ± 0.018
65 | UGGACCACAGCUUGCAUAGUAUUUAGUUA | 1.47 ± 0.083 | 0.0744 ± 0.015
66 | UCGACCUAGAGCUUGGAUAGUAUUUAGUUA | 1.25 ± 0.042 | 0.0475 ± 0.0077
67 | ACGACCAACAGCUUGCAUAGUAUUUAGUUA | 1.64 ± 0.055 | 0.0972 ± 0.018
68 | UGGACCUACAGCUUGUCAUAGUAUUUAGUUA | 0.706 ± 0.1 | 0.00373 ± 0.0033
69 | UCGACCUACAGCUUGCAUAGUAUUAGUUA | 0.346 ± 0.053 | –
70 | ACGACCUUCAGCUUGCAUAGUAUUUAGUUA | 1.45 ± 0.042 | 0.0921 ± 0.015
71 | UCCUCCUACAGCUUGCAUAGAAUUUACAAA | 0.295 ± 0.045 | –
72 | UCCUGGAUGUGCUUGGAUAGUAUAUAGUUA | 0.0799 ± 0.017 | 0.0106 ± 0.0049
73 | UCCACCUACAGCUUGCAUAGUAUUUAGUUA [g2:g27:cont:t1A] | 0.987 ± 0.051 | 0.0744 ± 0.015
74 | UCCUGGUACAGCUUGCAUAGUAUUUAGUUA [g2:g24:cont:t1A] | 0.82 ± 0.041 | 0.0692 ± 0.013
75 | UGGAACUACAGCUUGCAUAGUAUUUAGUUA | 1.09 ± 0.041 | 0.0698 ± 0.011
76 | UCCUGGAACAGCUUGCAUAGUAUUUAGAUA | 0.406 ± 0.042 | 0.0172 ± 0.0058
77 | UCCUGGAUCAGCUUGCAUAGUAUUUAGUUA [g2:g22:cont:t1A] | 1.36 ± 0.054 | 0.0516 ± 0.0097
78 | AGGACCUACAGCGUGCAUAGUAUUUAGUUA | 1.34 ± 0.054 | 0.0658 ± 0.011
79 | UCCUGCUACACCUUGCAUAGUAUUUACAAA | 0.245 ± 0.056 | –
